From PubChem BioAssay (Tox21)
Values without a mark were called inactive. A call without a number means that no potency is given here. Calls of active or inactive are those of the source. Calls follow the shape of the dose curve; as a rule, active = well fitted curve in the direction sought with a large enough effect in the repeat runs; inconclusive = weak or mixed curves; inactive = flat fitted curve, though single readings scatter.

Assay: qHTS assay to test for compound auto fluorescence at 590 nm (red) in HEK293 cells (AID 720679)
Details: red autofluorescence 540/590 nm; series mostly up to 91.3 µM
Text: National Center for Advancing Translational Sciences [NCATS]
NIH Chemical Genomics Center [NCGC]
U.S. Environmental Protection Agency [EPA]
National Institutes of Environmental Health Sciences [NIEHS]
National Toxicology Program [NTP]
U.S. Food and Drug Administration [FDA]
Compound auto fluorescence often interferes with screening of the compound library against various biological targets and signaling pathways. Some of these compounds may have fluorophoric properties. Such properties may interfere with the assay outputs resulting in false positives and/or negatives. To decrease such complications and ensure the compound activities are relevant in terms of biological response, the Tox21 10K compound library was screened for auto fluorescence.
From the fluorophores used as reporter signals in our screening assays, the auto fluorescence equivalencies of compounds against three fluorophores have been evaluated: Triamterene, Fluorescein and Rose Bengal sodium for blue, green and red fluorescence, respectively. The fluorescence intensities were measured using Excitation/Emission wavelengths at 405/460nm, 485/535nm and 540/590nm for blue, green and red labels, respectively. This assay includes the red fluorescence data.
Tox21 Assay Protocol Summary:
2,000 HEK293 cells in 5 uL of culture medium containing 10% dialyzed FBS per well were dispensed into black wall/clear bottom 1536-well plates using a Multidrop Combi Dispenser (Thermo Scientific). The assay plates were incubated for 4-5 hr at 37C to allow cell attachment to the well bottom, followed by the transfer of 23 nL compound or DMSO vehicle by a pintool work station (Kalypsys, San Diego, CA). After the assay plates were incubated overnight at 37C and 5% CO2, fluorescence intensities in the assay plates were measured by an Envision (PerkinElmer, Shelton, CT) plate reader using three labels for measuring blue, green and red fluorescence at […] 460, 535 and 590nm respectively.
With CC(C(=O)O)c1ccc2c(c1)[nH]c1ccc(Cl)cc12 (stereo not given) the Potency was “inactive”. In the case of O=C1OC2(c3ccc(O)cc3Oc3cc(O)ccc32)c2ccc(N=C=S)cc21, the Potency is reported as “inactive”. With CCCNCCC the Potency was “inactive”. For O=C(Nc1ccc2c(O)c(N=Nc3ccc(N=Nc4ccc(S(=O)(=O)O)cc4)cc3)c(S(=O)(=O)O)cc2c1)c1ccccc1, the Potency was “inactive”. With C=C(C)c1cccc(C(=C)C)c1 the Potency was “inactive”. For Cc1ccc(C)cc1, the Potency was “inactive”. In the case of Oc1cc(Cl)cc(Cl)c1Cl, the Potency is reported as “inactive”. For [Cu+], the Potency was “inactive”. With CC1(C)[C@@H](O)CC[C@]2(C)[C@H]3C(=O)C=C4[C@@H]5C[C@@](C)(C(=O)O)CC[C@]5(C)CC[C@@]4(C)[C@]3(C)CC[C@@H]12 the Potency was “inactive”. In the case of CCCCCCCCCCOC(=O)c1ccccc1C(=O)OCCCCCCCC, the Potency is reported as “inactive”. Work on COC(=O)Nc1nc2ccc(C(=O)c3ccccc3)cc2[nH]1 yielded a fluorescence, % of fluorescent control of 0.41% [at 18.6 µM]. With Cc1ccc(O)c(N)c1 the Potency was “inactive”. With CC[C@H](C)COC(=O)/C=C/c1ccc(N=Cc2ccc(OC)cc2)cc1 the Potency was “inactive”. For COc1ccc2cc1Oc1ccc(cc1)C[C@H]1c3c(cc4c(c3Oc3cc5c(cc3OC)CCN(C)[C@@H]5C2)OCO4)CCN1C, the Potency was “inactive”. With Cc1ccc(C(=O)O)cc1 the Potency was “inactive”. In the case of O=S(=O)(O)c1ccccc1/C=C/c1ccc(-c2ccc(/C=C/c3ccccc3S(=O)(=O)O)cc2)cc1, the Potency is reported as “inactive”. With CC(C)(C)NSc1nc2ccccc2s1 the Potency was “inactive”. For O=C(O)c1cc(N=Nc2ccc([N+](=O)[O-])cc2)ccc1O, the Potency was “inactive”. With CCCCCCCCCCCCCC[N+](C)(C)Cc1ccccc1 the Potency was “inactive”. For CCCCOC(=O)CC, the Potency was “inactive”. In the case of C/C=C/C=C/COC(=O)C(C)C, the Potency is reported as “inactive”. For O[C@@H]([C@H](O)[C@H](O)CBr)[C@H](O)CBr, the Potency was “inactive”. With CC(CO)Oc1ccccc1 (stereo not given) the Potency was “inactive”. For Nc1ccc(NCCO)c([N+](=O)[O-])c1, the Potency was “inactive”. In the case of ClCCl, the Potency is reported as “inactive”. In the case of OC/C=C/CO, the Potency is reported as “inactive”. For CCn1c2ccccc2c2cc([N+](=O)[O-])ccc21, the Potency was “inactive”. For O=C1CCCCCCCCCCCCCCCO1, the Potency was “inactive”. In the case of Cc1c(C)c2c(c(C)c1OC(=O)c1cccnc1)CC[C@@](C)(CCC[C@H](C)CCC[C@H](C)CCCC(C)C)O2, the Potency is reported as “inactive”. For Cc1c(C)c([N+](=O)[O-])c(C(C)(C)C)c([N+](=O)[O-])c1C, the Potency was “inactive”. For COC1=C(OC)C(=O)C(CCCCCCCCCCO)=C(C)C1=O, the Potency was “inactive”. In the case of CCCCCC(C)OC(=O)COc1ccc(Cl)c2cccnc12 (stereo not given), the Potency is reported as “inactive”. For O=c1oc2cc(O)ccc2c2oc3cc(O)ccc3c12, the Potency was “inactive”. In the case of CN(C)Cc1ccccc1O, the Potency is reported as “inactive”. In the case of CC(C)(c1cc(Br)c(OCC(Br)CBr)c(Br)c1)c1cc(Br)c(OCC(Br)CBr)c(Br)c1 (stereo not given), the Potency is reported as “inactive”. For CCN(CCN)c1cccc(C)c1, the Potency was “inactive”. Work on NC[C@H]1O[C@H](O[C@H]2[C@H](O[C@@H]3O[C@H](CO)[C@@H](O)[C@H]3O)C(O)[C@H](N)C[C@@H]2N)[C@H](N)[C@@H](O)[C@@H]1O (stereo not given in full) yielded a fluorescence, % of fluorescent control of 0.971% [at 18.6 µM]. In the case of CCCCCCCCCCCCCC[N+](C)(C)C, the Potency is reported as “inactive”. In the case of CC(=O)[C@H]1CC[C@H]2[C@@H]3CCC4=CC(=O)CC[C@]4(C)[C@H]3CC[C@]12C, the Potency is reported as “inactive”. In the case of Nc1nc(N)nc(-c2cc(Cl)ccc2Cl)n1, the Potency is reported as “inactive”.
